Assay [1] can be described thus: qHTS profiling of the MIPE4 collection as inhibitors of Plasmodium falciparum (3D7) proliferation (AID 743344).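 Further: scaled between DMSO vehicle wells and 0.29 µM artemisinin as full inhibition.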 The following applies: P. falciparum 3D7 in erythrocytes, SYBR Green DNA fluorescence, 72 h; at 28.5 µM unless noted. Summed up:
(§1)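 Erythrocytes infected with P. falciparum (0.3% parasitemia, 2.5% hematocrit) incubated with compounds 72 h at 37 C, 5% CO2. Lysis with saponin/Triton buffer containing SYBR Green I, overnight at room temperature in the dark; DNA fluorescence (485/535 nm) normalised to 0.29 uM artemisinin and DMSO.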
(In general: In qHTS, concentration-response curves come from the screen itself.)

Assay [2] is described as follows: qHTS profiling of the MIPE4 collection as inhibitors of Plasmodium falciparum (DD2) proliferation (AID 743345). The following applies: P. falciparum Dd2 in erythrocytes, SYBR Green DNA, 72 h; at 28.5 µM unless noted. Put shortly: as §1
The nature of assay [3]: qHTS profiling of the MIPE4 collection as inhibitors of Plasmodium falciparum (DD2) proliferation (Rep 2) (AID 743346). The following applies: P. falciparum Dd2 in erythrocytes, SYBR Green DNA, 72 h; at 28.5 µM unless noted. Put shortly:
as §1

Assay [4] can be described thus: qHTS profiling of the MIPE4 collection as inhibitors of Plasmodium falciparum (HB3) proliferation (AID 743347).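 Further: plate controls were DMSO vehicle wells for no effect and artemisinin wells for full effect.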 The following applies: P. falciparum HB3 in erythrocytes, SYBR Green DNA, 72 h; at 28.5 µM unless noted. Summed up:
as §1

A short description of assay [5]: High-throughput drug toxicity screening in the BPDCN cell line Gen2.2 (AID 1224824). The following applies: Gen2.2 BPDCN cells; at 45.8 µM (top of the series) unless noted. Put shortly:
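Gen2.2 cells (500/well) in phenol red-free RPMI with 10% FBS were exposed to compounds for 48 h at 37 °C, 5% CO2. Viability was read by CellTiter-Glo luminescence and normalized to DMSO (100%) and 9.2 uM bortezomib (0%).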

The nature of assay [6]: qHTS assay for measurement of the activity of small molecule inhibitors on Zika virus induced Caspase-3 activity in human iPSC derived neural progenitor cells (hNPCs) (AID 1224857; active means well fitted curve in the direction sought with a large enough effect; an effect the other way counts as inactive or inconclusive; further: % of control where 0% means no effect; nearly all actives have a fitted effect of over 65% in size). Put shortly: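 After overnight (16–20 h) culture at 350 cells/well, hNPCs get compound, then ZIKV 2 FFU/cell one hour later. Six hours on, Caspase-Glo 3/7 is added and luminescence measured.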

A short description of assay [7]: qHTS assay for measurement of the activity of small molecule inhibitors on Zika virus induced Caspase-3 activity in human astrocytoma cells (AID 1224859; active means well fitted curve in the direction sought with a large enough effect; an effect the other way counts as inactive or inconclusive;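 further: plate controls were ZIKV-infected untreated cells for no effect and uninfected cells for full effect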). Summed up:
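Inhibition of Zika-induced caspase-3/7 activity: SNB-19 cells, 1 h compound pretreatment, ZIKV 2 FFU/cell for 6 h at 37 C, Caspase-Glo luminescence read-out.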

Assay [8] is described as follows: qHTS Screen of the MIPE 4.0 Collection Against Ewings Sarcoma (TC71) (AID 1259253; active means well fitted curve in the direction sought with a large enough effect; an effect the other way counts as inactive or inconclusive; further: nearly all actives have a fitted effect of over 40% in size; further: potency means the concentration at half of the fitted maximal effect). Put shortly:
(§2)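 After a 4 h attachment period in RPMI/5% FBS, cells were pin-dosed with test compounds; DMSO served as negative and 9.2 uM bortezomib (final) as positive control. Luminescent CellTiter-Glo signal at 48 h defined viability.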

Assay [9] can be described thus: qHTS Screen of the MIPE 4.0 Collection Against Ewings Sarcoma (TC32) (AID 1259256; active means well fitted curve in the direction sought with a large enough effect; an effect the other way counts as inactive or inconclusive; further: nearly all actives have a fitted effect of over 45% in size; further: potency means the concentration at half of the fitted maximal effect). Put shortly:
as §2

A short description of assay [10]: qHTS Screen of the MIPE 4.0 Collection Against Ewings Sarcoma (EW8) (AID 1259255; active means well fitted curve in the direction sought with a large enough effect; an effect the other way counts as inactive or inconclusive;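 further: 100% = DMSO-treated cells and 0% = medium-only wells without cells; nearly all actives have a fitted effect of over 35% in size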). Put shortly: as §2
Assay [11] can be described thus: qHTS assay to identify small molecule inhibitors of chordoma cells - UCH-2 (AID 1259356; active means well fitted curve in the direction sought with a large enough effect; an effect the other way counts as inactive or inconclusive; further: on the % scale 0 is the no-effect control and ±100 the full control effect).
The nature of assay [12]: qHTS Screen of the MIPE 4.0 Collection Against Ewings Sarcoma (RDES) (AID 1259252; active means well fitted curve in the direction sought with a large enough effect; an effect the other way counts as inactive or inconclusive;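 further: 100% = DMSO-treated cells and 0% = medium-only wells without cells; nearly all actives have a fitted effect of over 35% in size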). Put shortly:
as §2

Assay [13] in a line: qHTS assay to identify small molecule inhibitors of chordoma cells - UCH-1 (AID 1259355; active means well fitted curve in the direction sought with a large enough effect; an effect the other way counts as inactive or inconclusive; further: on the % scale 0 is the no-effect control and ±100 the full control effect; nearly all actives have a fitted effect of over 55% in size). Summed up: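 Seed 800 cells per well; incubate overnight at 37 C, 5% CO2. Add test compounds (15 concentrations), then the auranofin–topoisomerase-agent combination. Incubate 48hr, add CellTiter-Glo, wait 30min, read luminescence.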
Assay [14] can be described thus: qHTS profiling for inhibitors of Plasmodium falciparum (3D7) proliferation (AID 743322).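 Further: infected erythrocytes exposed to compound for 72 h before lysis; 100% = DMSO vehicle wells and 0% = 0.29 µM artemisinin.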 Conditions: P. falciparum 3D7 proliferation; at 28.7 µM (top of the series). Summed up:
as §1

A short description of assay [15]: qHTS profiling for inhibitors of Plasmodium falciparum (DD2) proliferation (AID 743323). The following applies: lower = more inhibition; at 28.7 µM (top of the series). Put shortly:
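Parasite proliferation measured via DNA-dye fluorescence, as uninfected erythrocytes lack DNA. Cultures at 0.3% parasitemia and 2.5% hematocrit incubated 72 h with compound; signal scaled between vehicle and 0.29 uM artemisinin wells.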

Assay [16] can be described thus: qHTS profiling for inhibitors of Plasmodium falciparum (HB3) proliferation (AID 743324; active means well fitted curve in the direction sought with a large enough effect; an effect the other way counts as inactive or inconclusive;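 further: 100% = DMSO vehicle wells and 0% = artemisinin-treated control wells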). Conditions: Plasmodium falciparum HB3 blood-stage proliferation; at 28.7 µM (top of the series). Put shortly:
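P. falciparum HB3 grown in erythrocytes (0.3% parasitemia, 2.5% hematocrit final) with compound for 72 h at 37 C, 5% CO2. Parasite DNA detected by SYBR Green after saponin/triton lysis overnight; normalized to 0.29 uM artemisinin and DMSO.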

Assay [17] can be described thus: Identifying Small Molecule Inhibitors of Pancreatic Cancer Stem Cells (SN12C, Spheroid) (AID 1259360; active means well fitted curve in the direction sought with a large enough effect; an effect the other way counts as inactive or inconclusive;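 further: 100% = DMSO-treated cells and 0% = wells without cells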). The following applies: Potency: SN12C spheroid viability. Summed up:
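Monolayer and spheroid cultures are compared. Spheroids form over 14 days in stem cell medium on hydrogel-coated low-attachment plates, then are exposed to compound for 48 h before CellTiter-Glo luminescence.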

Each structure is given as a SMILES string. Inconclusive results are not listed. Activity calls are given as the source filed them. Unless noted, how the calls were made is not given here.

Compound `CO[C@H]1C=CO[C@@]2(C)Oc3c(C)c(O)c4c(O)c(c5c(c4c3C2=O)NC2(CCN(CC(C)C)CC2)N=5)=NC(=O)C(C)=CC=C[C@H](C)[C@H](O)[C@@H](C)[C@@H](O)[C@@H](C)[C@H](OC(C)=O)[C@H]1C` registered a parasite growth, % of DMSO control in assay [1] of 5.28%. Moreover, in assay [2], the parasite growth remaining, % of DMSO control (lower = more inhibition) was 17.8%. For the same compound, the parasite growth, % of control (lower = inhibition) in [3] worked out at 12.8%. This compound also returned a growth, % of control in assay [4] of 5.92%. The cell viability, % of control (lower = more cytotoxic) in assay [5] was found to be 106%. For the same compound, the Potency result in [6], in [7], in assay [8] and in assay [9] was “inactive” in each case.

The compound `COc1cccc([C@@H](C)NCCCc2ccccc2Cl)c1` registered a parasite growth, % of DMSO control in [1] of 6.27%. The parasite growth remaining, % of DMSO control (lower = more inhibition) in assay [2] was found to be 78.7%. Besides, the parasite growth, % of control (lower = inhibition) in assay [3] stood at 13.3%. Also, in assay [4], the growth, % of control was 7.8%. The cell viability, % of control (lower = more cytotoxic) in assay [5] was 172%. The Potency result in [6], in [7], in assay [10] and in assay [9] was “inactive” each time.

For the compound `COCCCCC(=NOCCN)c1ccc(C(F)(F)F)cc1`, the parasite growth, % of DMSO control in [1] stood at 47.6%. For the same compound, the parasite growth remaining, % of DMSO control (lower = more inhibition) in assay [2] was 56.9%. For the same compound, in assay [3], the parasite growth, % of control (lower = inhibition) turned out to be 49%. Further, the growth, % of control in assay [4] worked out at 47.6%. For the same compound, the cell viability, % of control (lower = more cytotoxic) in assay [5] worked out at 56%. In addition, the Potency result in assay [6] and in assay [7] was “inactive” in each case. Moreover, the compound was classed as inactive in assay [11].

In turn, `CNC1CCC(N(Cc2cccc(-c3ccncc3)c2)C(=O)c2sc3c(F)ccc(F)c3c2Cl)CC1` (configuration not stated) gave a parasite growth, % of DMSO control in assay [1] of 4.87%. In [2], the parasite growth remaining, % of DMSO control (lower = more inhibition) worked out at 7.02%. In assay [3], the parasite growth, % of control (lower = inhibition) was found to be 23.7%. In assay [4], this compound gave a growth, % of control of 6.39%. Further, the cell viability, % of control (lower = more cytotoxic) in [5] worked out at 0.6%. The Potency entry in assay [6] and in [7] was “inactive” in each case.

Take `C=CCc1ccc(O)c(-c2ccc(O)c(CC=C)c2)c1`: the parasite growth, % of DMSO control in [1] came out at 22.1%. The parasite growth remaining, % of DMSO control (lower = more inhibition) in assay [2] came out at 75.6%. In addition, the parasite growth, % of control (lower = inhibition) in assay [3] came out at 27.4%. This compound gave a growth, % of control in [4] of 3.7%. Also, the cell viability, % of control (lower = more cytotoxic) in assay [5] amounted to 34.9%. Further, in assay [6], the Potency entry was “inactive”.

Take `Cc1ccc(Nc2cc(-c3cccc(N4C(=O)c5ccccc5C4=O)c3)ncn2)cc1NS(C)(=O)=O`: the parasite growth, % of DMSO control in assay [1] was 76.1%. In assay [2], the parasite growth remaining, % of DMSO control (lower = more inhibition) turned out to be 83.3%. For the same compound, the parasite growth, % of control (lower = inhibition) in [3] was determined as 76.5%. Further, the growth, % of control in assay [4] was found to be 97.4%. For the same compound, the cell viability, % of control (lower = more cytotoxic) in assay [5] was determined as 52.3%. The Potency result in assay [6] and in [7] was “inactive” throughout.

In turn, `CCCCCN(C)CCC(O)(P(=O)(O)O)P(=O)(O)O` displayed a parasite growth, % of DMSO control in assay [1] of 92.2%. In addition, the parasite growth remaining, % of DMSO control (lower = more inhibition) in assay [2] amounted to 92.9%. The cell viability, % of control (lower = more cytotoxic) in assay [5] was 125%. In addition, the Potency entry in assay [7], in assay [12], in assay [8], in assay [10] and in assay [9] was “inactive” throughout.

For `O=c1[nH]cnc2c1ncn2[C@H]1CC[C@@H](CO)O1`, the parasite growth, % of DMSO control in assay [1] worked out at 178%. Moreover, the parasite growth remaining, % of DMSO control (lower = more inhibition) in assay [2] was found to be 97.1%. In [3], the parasite growth, % of control (lower = inhibition) was determined as 101%. For the same compound, the cell viability, % of control (lower = more cytotoxic) in assay [5] turned out to be 93.2%. In addition, the Potency entry in assay [6] and in assay [13] was “inactive” throughout. Further, the call in assay [11] was inactive.

In the case of `O=C(Nc1cc(Cl)cc2c1[nH]c1cnccc12)c1cccnc1`, the remaining parasite growth % (stronger effect = lower value) in [14] was -0.264%. This compound also had an activity, percent of control in [15] of 7.04%. In assay [16], this compound gave a remaining proliferation (% of control), lower = more inhibition of 0.746%. In assay [1], this compound yielded a parasite growth, % of DMSO control of 5.73%. Besides, the parasite growth remaining, % of DMSO control (lower = more inhibition) in [2] is 15.5%. Moreover, the parasite growth, % of control (lower = inhibition) in assay [3] came out at 10.7%. The compound also yielded a growth, % of control in [4] of 3.51%. For the same compound, in [5], the cell viability, % of control (lower = more cytotoxic) was found to be 67.6%. Further, the Potency result in [6], in assay [7] and in assay [17] was “inactive” in each case. Moreover, the Potency in assay [8] is 23.5 µM (active); in assay [9], 26.4 µM (active).

In [1], `Nc1ncnc2c1nc(Cl)n2[C@@H]1O[C@H](CO)[C@@H](O)[C@@H]1O` came in with a parasite growth, % of DMSO control of 187%. In assay [2], the parasite growth remaining, % of DMSO control (lower = more inhibition) came to 109%. Besides, the parasite growth, % of control (lower = inhibition) in assay [3] came out at 43.2%. Besides, in [5], the cell viability, % of control (lower = more cytotoxic) came to 6.19%. Moreover, the Potency result in assay [6] and in [7] was “inactive” in each case. The Potency in [8] was 26.4 µM (active); in assay [9], 20.9 µM (active).
